Hits are enriched below; roughly 21% of the tested compounds scored in any of these assays.
Cycloheximide cs = affects cycloheximide protein synthesis inhibition readout, counter-screen. AID 2314. max response, %. cell reporter, cycloheximide protein synthesis inhibition counterscreen. 12% of 300,000 active; in the data active = max response mostly above about 13%, no sharp cut-off; inactive = mostly below about 14%; note: read at 38.3 µM for the half of the compounds with a filed dose
HCMV inh = inhibitors of human cytomegalovirus. HFF cells, HCMV-luciferase reporter, 72 h; stronger effect = lower value. activity change, negative = inhibition, % at 57.5 µM. AID 1259415. 4.5% of 410,000 active; in the data active = activity change below about -60%; inconclusive = no clear call, values can overlap the other calls; inactive = above about -39%
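Inhibition of viral replication was scored as loss of reporter luminescence in HFFs infected with HCMV-luciferase (MOI 1 PFU/cell) for 72 h; compounds tested at 2 doses, normalized to buffer and Salinomycin controls.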
Shiga inhibitor = inhibitors of Shiga toxin in Vero cells; Vero cells, Shiga toxin protein synthesis inhibition reporter; inhibition, % at 38.7 µM; 9.2% of 290,000 active; in the data active = inhibition mostly above about 28%, no sharp cut-off; inactive = mostly below about 43%
Pf growth 48h = inhibits P. falciparum growth in the first generation, 48 h; P. falciparum luciferase growth in erythrocytes, 48 h; Potency, µM (series often up to 28.7 µM), usual class: inhibitors; 5.9% of 310,000 active
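A one-generation exposure of luciferase-tagged malaria parasites in RPMI 1640/Albumax erythrocyte culture, 37 C and 5% CO2. Inhibition is inferred from decreased luminescence after adding detection reagent.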
Pf growth 96h = inhibits malaria parasite growth, 96 h. P. falciparum luciferase reporter growth, 96 h. Potency, µM (highest dose often 28.7 µM), hits mostly inhibitors. 6.9% of 320,000 active. AID 504834
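96 h incubation, 37 C, 5% CO2, of luciferase-reporter P. falciparum-infected RBCs (2% hematocrit, 0.05% parasitemia final) with test compounds; endpoint luminescence.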
HCV inh = inhibitors of hepatitis C virus infection; Huh7.5.1 HCVcc-Cre infection, luciferase reporter, 44 h; 3.4% of 340,000 active; Potency, µM (top dose mostly 41.8 µM), usual class: inhibitors
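Infectious HCVcc-Cre (~0.5 moi) was added to cells just after compound, with cells seeded 4 h earlier at 1,000 per well. Luciferase activity after 44 h culture reported infection; substrate was incubated 15 min at room temperature before reading.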
Hits are given with their value. Unless noted, calls come from the whole dose curve; as a rule, active = well fitted inhibition curve with a large enough effect; inconclusive = small, poorly fitted or top-dose-only effect, or another doubt; inactive = no such curve, though single readings can be large or run the other way.

For CNc1ncc(C(=O)c2ccccc2)s1 the results were Cycloheximide cs 41, HCMV inh inactive, Shiga inhibitor 70, Pf growth 48h inactive, Pf growth 96h inactive and HCV inh inactive.
For COCCn1c(=N)c(C(=O)NC(C)c2ccccc2)cc2c(=O)n3cc(C)ccc3nc21 (centres undefined) the results were HCMV inh inactive.
For Nc1ccc(N=Nc2ccccc2)c2cccnc12 the results were Cycloheximide cs 48, HCMV inh inactive, Shiga inhibitor 90, Pf growth 48h inactive, Pf growth 96h inactive and HCV inh 2.5µM.
`Cc1ccc(-c2csc(N(CCc3ccccc3)C(=O)COc3ccccc3)n2)cc1` gave Cycloheximide cs inactive, HCMV inh inactive, Shiga inhibitor inactive, Pf growth 48h inconclusive, Pf growth 96h inconclusive and HCV inh inactive.
COc1ccc(CNC(=O)N2CC3ON=C(c4ccccc4C)C3C2)cc1 (centres undefined) was read as HCMV inh inactive.
For CC(C)(C)C(=O)Nc1ccccc1C(=O)Nc1cccnc1 the results were Cycloheximide cs inactive, HCMV inh inactive, Shiga inhibitor inactive, Pf growth 48h inactive, Pf growth 96h inactive and HCV inh inactive.
`Cc1cc(C)n(-c2ccc(C(=O)O)cc2)n1` gave Cycloheximide cs inactive, HCMV inh inactive, Shiga inhibitor inactive, Pf growth 48h inactive, Pf growth 96h 1.9µM and HCV inh inactive.
O=C(COC(=O)c1cc(-c2ccccc2)nc2c(Cl)cccc12)c1ccc(F)cc1 was read as HCMV inh inactive.
Screening COc1ccc(S(=O)(=O)n2ccc(C)n2)cc1C returned Cycloheximide cs inactive, HCMV inh inactive, Shiga inhibitor inactive, Pf growth 48h inactive and HCV inh inactive.
Screening CCCc1cc(C(=O)NC2CCCCC2)no1 returned Cycloheximide cs 62.0, HCMV inh inactive, Shiga inhibitor 60.9, Pf growth 48h inactive, Pf growth 96h inactive and HCV inh inactive.
For COc1ccc(CCNC(=O)Cc2cccs2)cc1OC the results were Cycloheximide cs inactive, HCMV inh inactive, Shiga inhibitor inactive, Pf growth 48h inactive, Pf growth 96h inactive and HCV inh inactive.
For COc1cccc(NC(=O)COC(=O)c2c(C)nn(-c3ccccc3)c2C)c1 the results were HCMV inh inactive, Pf growth 48h inactive, Pf growth 96h inactive and HCV inh inconclusive.
O=C(NCc1ccc(Cl)cc1)C1CCN(C(=O)c2cnn(-c3ccccc3)c2-n2cccc2)CC1 was read as HCMV inh inactive.
Cc1ccc(C2Nc3cc(C)c(C)cc3-n3c(-c4ccccc4)c4c(=O)n(C)c(=O)n(C)c4c32)o1 (centres undefined) was read as HCMV inh inactive.
For O=C(CCSCc1ccc(Cl)cc1)NCc1ccco1 the results were Cycloheximide cs inactive, HCMV inh inactive, Shiga inhibitor inactive, Pf growth 48h inactive, Pf growth 96h inactive and HCV inh inactive.
`Cc1cccc(NC(c2ccccc2C)c2ccc3ccc(C)nc3c2O)n1` (centres undefined) gave HCMV inh inactive.
For COc1ccc(/C=C(\C#N)C(=O)NC(C)c2ccccc2)cc1O (centres undefined) the results were Cycloheximide cs 12.9, HCMV inh inconclusive, Shiga inhibitor inactive, Pf growth 48h inconclusive, Pf growth 96h inactive and HCV inh inactive.
Screening Cc1ccc(-c2csc3ncn(CC(=O)O)c(=O)c23)cc1C returned Cycloheximide cs inactive, HCMV inh inactive, Shiga inhibitor inactive, Pf growth 48h inactive, Pf growth 96h inactive and HCV inh inactive.
CCOc1ccc(NC(=O)c2ccc(NC(=O)c3ccccc3Br)cc2)cc1 was read as HCMV inh inactive, Pf growth 48h inactive, Pf growth 96h inactive and HCV inh 5µM.
Cc1ccc(/C=C2\SC(=S)N(CCCC(=O)Nc3ccccc3C(=O)O)C2=O)cc1 was read as Cycloheximide cs inactive, HCMV inh inconclusive, Shiga inhibitor inactive, Pf growth 48h inactive, Pf growth 96h inconclusive and HCV inh inactive.
For O=C(OCC(=O)N1CCN(C(=O)c2ccco2)CC1)c1ccc(Cl)cc1 the results were HCMV inh inactive, Pf growth 48h inactive, Pf growth 96h inactive and HCV inh inactive.
COc1ccc(S(=O)(=O)c2c(Nc3ccc(F)cc3)sc(C(=O)c3ccc(C)cc3C)c2N)cc1 was read as HCMV inh inactive.
`Nc1c(C(=O)OCC(=O)Nc2cccc([N+](=O)[O-])c2)[nH]c(=O)[nH]c1=O` gave HCV inh inactive.
For CC1CCN(C2=NC(=O)/C(=C/c3cn(-c4ccccc4)nc3-c3cccc(S(=O)(=O)N(C)C)c3)S2)CC1 the results were Cycloheximide cs inactive, HCMV inh -61.5, Shiga inhibitor inactive, Pf growth 48h 7.38µM, Pf growth 96h inconclusive and HCV inh inconclusive.
`Cc1cccc(C(=O)O[C@@H]2[C@H](Cc3ccccc3)NS(=O)(=O)[C@H]3C[C@@H]4C=C[C@]23O4)c1` gave HCMV inh inactive, Pf growth 48h inconclusive, Pf growth 96h 9.28µM and HCV inh inactive.
Screening Cc1cccc(Nc2nc(N)nc(CN3CCN(C)CC3)n2)c1 returned Cycloheximide cs inactive, HCMV inh inactive, Shiga inhibitor inactive, Pf growth 48h inactive and HCV inh inactive.
`Cc1ccc(C2N=C(N)Nc3nc4ccccc4n32)cc1` (centres undefined) gave Cycloheximide cs inactive, HCMV inh inactive, Shiga inhibitor inactive, Pf growth 48h inactive, Pf growth 96h inactive and HCV inh inactive.
`CCc1cccc(C)c1NC(=O)COCc1cc(-c2ccc3c(c2)OCO3)on1` gave HCMV inh inactive.
For Cc1ccc(-c2nnn(CC(=O)N(Cc3ccco3)C(C(=O)NC(C)(C)C)c3cccs3)n2)o1 (centres undefined) the results were Cycloheximide cs inactive, HCMV inh inactive, Shiga inhibitor inactive, Pf growth 48h 15µM, Pf growth 96h inactive and HCV inh inconclusive.
COc1ccc(OC)c2sc(NC(=O)CCSc3ccccc3)nc12 was read as Cycloheximide cs inactive, HCMV inh inactive, Shiga inhibitor inactive, Pf growth 48h inactive, Pf growth 96h inactive and HCV inh 10µM.
CCN1C(=O)c2cccc3c(S(=O)(=O)N(C(=O)c4ccncc4)c4ccc(OC)cc4)ccc1c23 was read as Cycloheximide cs inactive, HCMV inh inactive, Shiga inhibitor inactive, Pf growth 48h 14.7µM, Pf growth 96h 13.1µM and HCV inh inconclusive.
C=CCC1(NCc2ccco2)CCN(CC)CC1 was read as Cycloheximide cs inactive, HCMV inh inactive, Shiga inhibitor inactive, Pf growth 48h inactive, Pf growth 96h inconclusive and HCV inh inactive.
`CCCCOc1ncnc2c1[nH]c1ccc(F)cc12` gave Cycloheximide cs 34, HCMV inh -94, Shiga inhibitor 50, Pf growth 48h inactive, Pf growth 96h inactive and HCV inh 2.8µM.

Screening results (PubChem BioAssay)
